Results from PubChem BioAssay AID504594 (Broad Institute, 2011).
Hit rate of the full screen: of about 2,000 compounds, fewer than 10 were called active.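 The calls were made as follows: active = growth inhibition of at least 75% in every replicate, which also brings the mean inhibition to 75% or more; inconclusive = mean inhibition 75% or more but some replicate under 75%; inactive = the rest.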 Not all results are given here.

Assay: growth inhibition of PfHsp90-dependent yeast, primary screen, antimalarial PfHsp90 inhibitor project, S. cerevisiae, BacTiter-Glo luminescence (AID 504594);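 also: 0% = DMSO neutral control wells and 100% = 20 µM radicicol control wells; higher value means stronger growth inhibition because the sign is flipped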
Settings: S. cerevisiae expressing PfHsp90, BacTiter-Glo growth, 48 h; at 9.4 µM; stronger effect = higher value

SMILES | growth inhibition
c1ccc(-c2ccc(C(c3ccccc3)n3ccnc3)cc2)cc1 (stereo not drawn) | 91.6% (active)
Cc1c2c(nc3c(C)cccc13)OC(C)C2 (stereo not drawn) | 8.19% (inactive)
CC(C)CN1CC(C(=O)O)CC1=O (stereo not drawn) | -3.33% (inactive)
COc1ccc(C(=O)CCN2CCc3cc(OC)c(OC)cc3C2)cc1 | 4.16% (inactive)
O=C(Cc1ccccc1[N+](=O)[O-])NCc1ccncc1 | 15% (inactive)
CCc1cc2c(=O)c(-c3ccc4c(c3)OCCO4)coc2c(CN2CCCCC2C)c1O (stereo not drawn) | -11.5% (inactive)
NC(N)=NC(N)=Nc1ccc2ccccc2c1 | -11.6% (inactive)
CCCCOn1c(C)c(C(C)=O)c2c3no[n+]([O-])c3ccc21 | -14.4% (inactive)
COc1ccc(/C=C2\CC/C(=C\c3ccc(OC)c(OC)c3)C2=O)cc1OC | -15.8% (inactive)
Cc1ccc(S(=O)(=O)Oc2ccccc2/C=N/N=C(N)N)cc1 | 9.9% (inactive)
C[N+]1(C2CCC3CCCC2C3O)CCCCC1 (stereo not drawn) | -8.1% (inactive)
Cc1ccc2ncnc(NCCCCCC(=O)O)c2c1 | 4.2% (inactive)
O=C(c1ccc(Cl)cc1)C1CCCN(Cc2ccc(Oc3ncccn3)cc2)C1 (stereo not drawn) | -7.65% (inactive)
C=CCNC(=O)c1ccc(-c2cccc([N+](=O)[O-])c2)o1 | 0.359% (inactive)
CC(C)(C)NCC(O)COc1ccccc1C(=O)CCc1ccccc1 (stereo not drawn) | -4.71% (inactive)
CCOC(=O)N1CCc2[nH]c3ccc(C)cc3c2C1 | -0.0125% (inactive)
Cc1ccc2nc3c(cc(C(=O)NCC4CCCO4)c(=N)n3CCCOC(C)C)c(=O)n2c1 (stereo not drawn) | 4.47% (inactive)
O=C(CC(NC(=O)OCc1ccccc1)C(=O)O)OCc1ccccc1 (stereo not drawn) | 0.482% (inactive)
O=c1cc(-c2ccccc2)oc2cc(OCc3ccccc3)cc(O)c12 | 2.87% (inactive)
COc1ccc(CC(=O)N2CC3(C)CC2CC(C)(C)C3)cc1OC (stereo not drawn) | 12.2% (inactive)
COc1cccc(C2CCCN2Cc2nc(CCC(C)C)no2)c1 (stereo not drawn) | 11.4% (inactive)

SMILES | growth inhibition
CC(C)N(Cc1nccn1C)C(=O)CC1C(=O)NCCN1Cc1ccccc1C(F)(F)F (stereo not drawn) | -0.671% (inactive)
COc1ccc(CNC(=O)N[C@H](C(=O)O)C(C)C)cc1OC | -0.856% (inactive)
COc1ccc(-c2cc(=O)oc3cc(OC(C)C(=O)O)ccc23)cc1 (stereo not drawn) | -0.213% (inactive)
O=C(O)CCCCCN=C1CCc2ccccc2N1 | 0.535% (inactive)
O=C(O)c1ccccc1OCCOc1ccccc1 | 3.6% (inactive)
C#CCOc1ccc2c(C)cc(=O)oc2c1 | -0.459% (inactive)
CC(=O)N1CCN(c2ccc(OC[C@H]3CO[C@](Cn4ccnc4)(c4ccc(Cl)cc4Cl)O3)cc2)CC1 | 94.4% (active)
Cc1csc(CCc2nc(C)cs2)n1 | 0.825% (inactive)
O=C(NCCc1cccc(F)c1)[C@@H]1CSC2c3ccccc3C(=O)N21 (stereo partly drawn) | 3.04% (inactive)
N/C(Cc1ccc(Cl)cc1Cl)=N\OC(=O)c1ccc(Br)o1 | 30.5% (inactive)
CCSc1nc(O)c(C2OC(=O)c3c2ccc(OC)c3OC)c(=O)n1CC (stereo not drawn) | 9.9% (inactive)
NS(=O)(=O)c1ccc(CCNC(=O)C2CCCN2C(=O)OCc2ccccc2)cc1 (stereo not drawn) | -1.5% (inactive)
Cc1cccc(Oc2coc3cc(OC(=O)c4cncc(Br)c4)ccc3c2=O)c1 | -0.933% (inactive)
CCOC(=O)N1c2ccccc2C=CC1OCC (stereo not drawn) | -5.21% (inactive)
CC(=O)OCC(OC(C)=O)C(OC(C)=O)C(OC(C)=O)C(=O)Nc1cccc(C)c1 (stereo not drawn) | -0.0548% (inactive)
O=C(CN1C(=O)/C(=C/c2cccc(Br)c2)SC1=S)Nc1cccnc1 | -5.73% (inactive)
COc1ccc(C(=O)NCC2OCCc3ccccc32)cc1 (stereo not drawn) | -3.22% (inactive)
CS(=O)c1ccccc1O (stereo not drawn) | 14.9% (inactive)
COc1cc2c(cc1O)CCN(C(=O)c1ccco1)C2C (stereo not drawn) | 3.62% (inactive)
CCOc1ccc(C(=O)C(C)=O)c(OCC)c1 | 10.5% (inactive)
COC(=O)CN1C(=S)N(c2ccc(F)cc2)C(=O)C1CC(=O)Nc1ccccc1 (stereo not drawn) | 9.33% (inactive)

SMILES | growth inhibition
C/C(NC(=O)c1cccs1)=C1\C(=O)C[C@@H]2[C@H]1C2(C)C | 1.59% (inactive)
Cc1cc(Cl)cc2c1NC(=O)[C@]21[C@@H]2C(=O)N(Cc3ccccc3)C(=O)[C@@H]2[C@@H]2CCCN21 | 6.75% (inactive)
CC(C)c1ccc2[nH]c3c(c2c1)CCCC3=O | 0.593% (inactive)
C=CCc1cccc2cc(C(=O)Nc3ccc(CC(=O)O)cc3)c(=O)oc12 | -7.68% (inactive)
COc1ccc(C2NC(=O)c3ccccc3N2)cc1OC (stereo not drawn) | -3.61% (inactive)
O=C1C(=O)N2C(=C1C(=O)N1CCCCCC1)c1ccccc1CC21CCCC1 | -4.5% (inactive)
CCc1cc2c(=O)c(-c3nc(C)cs3)c(CCCC(=O)O)oc2cc1O | -4.53% (inactive)
Cc1oc(/C=N/NC(=O)CC2(C)OCCO2)cc1Br | -11.1% (inactive)
Cc1ccc(C2=NOC(=O)/C2=C\C=C\c2ccccc2)cc1 | 14.3% (inactive)
Cn1c(Oc2ccc3c(c2)OCO3)nc2c1c(=O)n(Cc1ccccc1)c(=O)n2C | 5.1% (inactive)
COc1ccc(CCn2c(C)cc3c(c2=O)C(c2ccncc2)C(C#N)=C(N)O3)cc1OC (stereo not drawn) | -3.67% (inactive)
Cc1ccc(CN2CCN(Cc3cn[nH]c3C3CCCCC3)CC2CCO)cc1 (stereo not drawn) | -25.7% (inactive)
CCOC(=O)NN1C(=O)c2ccccc2NC1c1ccc(OC)c(OC)c1 (stereo not drawn) | -6.91% (inactive)
O=c1nc2cccc3c2=c(/c1=C(\O)c1ccccc1)c1ccccc1c3=O | -23.6% (inactive)
Nc1nc2c(nc(SCc3ccccc3Br)n2C2OC(CO)C(O)C2O)c(=O)[nH]1 (stereo not drawn) | -22.3% (inactive)
CC12CCC(C(=O)NCc3ccccn3)(OC1=O)C2(C)C (stereo not drawn) | -9.47% (inactive)
Cc1ccc2c(c1)c(C)cc(=O)n2CCC(=O)O | -4.29% (inactive)
Oc1c(Cl)cc(Cl)c(Cl)c1Cc1c(O)c(Cl)cc(Cl)c1Cl | 104% (active)
O=C(CN1CC[n+]2c(-c3cccs3)csc21)c1ccc(Br)cc1 | -7.32% (inactive)
CC(=O)NC(NC(=S)N1CCCCCC1)C(Cl)(Cl)Cl (stereo not drawn) | -2.52% (inactive)
CC(=O)Nc1ccc(OS(=O)(=O)c2c(C)cc(C)cc2C)cc1 | 10.9% (inactive)

SMILES | growth inhibition
CCOCCn1c(C(C)O)nc2ccccc21 (stereo not drawn) | -8.58% (inactive)
Cn1nc(-c2ccc(Cl)cc2)nc2c(=O)n(C)c(=O)nc1-2 | 104% (active)
COc1ccc(CCN2C(=O)CSC2c2ccc(OC)c(OC)c2)cc1OC (stereo not drawn) | 2.57% (inactive)
COc1cc2c(cc1OC)C1(CCCC1)CNC2c1cccc([N+](=O)[O-])c1 (stereo not drawn) | -7.37% (inactive)
Fc1cccc(Cc2noc(CN3CCN(c4cnccn4)CC3)n2)c1 | -2% (inactive)
O=C(O)C[C@@H](O)C(=O)O | -8.31% (inactive)
O=Cc1ccc(N2CCCCC2)cc1 | -3.18% (inactive)
Cc1ccc(OCCCCn2ccnc2C)c(C)c1 | -3.77% (inactive)
N/C(=N\OC(=O)CCCOc1ccc(Cl)cc1Cl)c1ccncc1 | -2.92% (inactive)
CCN(CC)CCN1C(=O)C(=O)/C(=C(/O)c2c(C)[nH]c(C(=O)OC)c2C)C1c1cccnc1 (stereo not drawn) | -4.71% (inactive)
COc1cc(C(=O)N/C(=C\c2cn(C)c3ccccc23)C(=O)NCCCO)cc(OC)c1OC | 13.5% (inactive)
CCc1cc2c(C)cc(=O)oc2cc1OC(=O)C1CCCN1C(=O)OC(C)(C)C (stereo not drawn) | 5.63% (inactive)
COCc1cc(=O)[nH]c(/N=C(\N)Nc2ccc(Oc3ccccc3)cc2)n1 | -12.9% (inactive)
N#Cc1cc2c([nH]c1=O)CCCC2 | 8.49% (inactive)
CC(=O)O[C@H]1C(=O)[C@@]2(C)[C@H]([C@H](OC(=O)c3ccccc3)[C@]3(O)C[C@H](OC(=O)[C@H](O)C(NC(=O)c4ccccc4)c4ccccc4)C(C)=C1C3(C)C)[C@]1(OC(C)=O)CO[C@@H]1C[C@@H]2O (stereo partly drawn) | 4.3% (inactive)
O=Cc1ccccc1Oc1ccccc1 | -0.351% (inactive)
C=C(C)c1nc2cc(OC)c(OC)cc2c(=O)o1 | 12.6% (inactive)
COC1CCN(Cc2cn(Cc3ccccc3)nc2-c2cc3ccccc3o2)CC1 | 3.22% (inactive)
O=C(c1cc2cc(Br)ccc2o1)N1CCCCC1 | 5.37% (inactive)
CCOCCCNCc1cn(-c2ccc(F)cc2F)nc1-c1ccccc1C | 5.3% (inactive)
